Consider 31 molecules from PubChem BioAssay (NCATS).

Inconclusive results are not listed. Entries that show only a call come without a potency. A number with no mark means an inactive call. The source made the active and inactive calls. Calls come from the whole dose curve; as a rule, active = well fitted inhibition curve with a large enough effect; inconclusive = small, poorly fitted or top-dose-only effect; inactive = flat fitted curve, though single readings scatter.

Sequence of Calcium and integrin-binding protein 1 (Homo sapiens) (Q99828 whole entry, looked up): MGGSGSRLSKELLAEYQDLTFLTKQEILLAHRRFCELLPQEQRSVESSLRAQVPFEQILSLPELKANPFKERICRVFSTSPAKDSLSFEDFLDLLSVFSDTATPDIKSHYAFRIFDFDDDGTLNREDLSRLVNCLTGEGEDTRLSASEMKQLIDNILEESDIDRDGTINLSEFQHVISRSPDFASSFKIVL

The target of the test is Calcium and integrin-binding protein 1 (Homo sapiens) (UniProt Q99828). Nature of the test: Primary qHTS for Identification of Calcium Integrin Binding Protein 1 (CIB1) Competitor (AID 1508620).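 Note: GST tagged CIB1 binding a fluorescein labelled alphaIIb integrin peptide tracer; top concentration of the series differs between compounds.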 The settings on record: CIB1-GST / FITC-alphaIIb peptide fluorescence polarization; series mostly up to 57.7 µM. In a few lines:
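CIB1-GST (1 uM final) and compound incubated 15 min at room temperature before adding FITC-alphaIIb peptide tracer (100 nM final). Competition for binding read by fluorescence polarization (ex 480, em 540) after another 15 min at room temperature.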
For the molecule `CC1(C)NC2N(C1=O)c1ccccc1C2(O)CC(C(=O)O)n1cnc2ccccc2c1=O` (stereo unspecified), the Potency result was “inactive”.

As to `COC1C=C([C@@H]2CC=C3[C@@]4(C)C(CC[C@]32C)[C@@]2(C)C=CC(=O)C(C)(C)C2C[C@H]4OC(C)=O)C(=O)O1` (stereo partly specified), the Potency entry is “inactive”.

On to `CC1(C)CC[C@]2(C(=O)O)CC[C@]3(C)C(=CCC4[C@@]5(C)CCC(O[C@@H]6OC[C@H](O)[C@H](O)[C@H]6O[C@@H]6O[C@H](CO)[C@@H](O)[C@H](O)[C@H]6O)[C@@](C)(CO)C5CC[C@]43C)[C@@H]2C1` (stereo partly specified), for which the Potency result is “inactive”.

With `CC(=O)OC[C@]12[C@H](OC(C)=O)C(=O)[C@@H]3[C@@H](OC(C)=O)[C@@]14O[C@@]3(C)COC(=O)c1cccnc1[C@@H](C)[C@H](C)C(=O)O[C@@H]([C@H](OC(C)=O)[C@@H]2OC(C)=O)[C@]4(C)O`, the Potency entry is “inactive”.

For the molecule `O=c1ccn(C2OC(CO)C(O)C2O)c(=O)[nH]1` (stereo unspecified), the Potency entry was “inactive”.

`C=C(C)[C@H]1C[C@@H](O)C(=C)CC[C@@H](O)C(=C)[C@@H](O)C1`: the Potency result is “inactive”.

Regarding `CC(C)(O)C1CC=C(C(=O)OCC2OC(Oc3c(O)cc(C(=O)O)cc3O)C(O)C(O)C2O)CC1` (stereo unspecified), the Potency result is “inactive”.

In the case of `COc1cc(/C=C/C(=O)OC2[C@H](O)CC(O)(C(=O)O)C[C@H]2O)ccc1O` (stereo partly specified), the Potency entry is “inactive”.

Regarding `O=C1Nc2ccc(O)cc2O[C@H]1O[C@@H]1O[C@H](CO)[C@@H](O)[C@H](O)[C@H]1O`, the Potency result was “inactive”.

As to `O=C(NCC(=O)N1CC[C@H](NC2CCC(O)(c3ccc(-c4ncccn4)cn3)CC2)C1)c1cccc(C(F)(F)F)c1` (stereo partly specified), the Potency entry was “inactive”.

For `CC[C@H](C)/C=C(C)/C=C/C(=O)Cc1cc(O)c(C)c(O)c1C=O`, the Potency entry is “inactive”.

For the molecule `O=C(C1CC1)N1CC[C@@H](Cc2n[nH]c(=O)n2-c2ccc(-c3ccc4occc4c3)cc2)C1`, the Potency entry is “inactive”.

Take `OC[C@H]1O[C@@H](Oc2cc(O)cc(/C=C/c3ccc(O)cc3)c2)[C@H](O)[C@@H](O)[C@@H]1O`: the Potency entry is “inactive”.

On to `Cc1ncc([N+](=O)[O-])n1CC(O)CN1CCOCC1` (stereo unspecified), for which the Potency entry is “inactive”.

With `Clc1ccc2c(c1)C1=NCCN1c1c(-c3noc(C4CC4)n3)ncn1-2`, the Potency result is “inactive”.

Turning to `O=C1NC(=Nc2ccccc2F)S/C1=C\c1ccc(C(=O)O)cc1`, the Potency result is “inactive”.

In the case of `C[C@@H]1O[C@@H](OC[C@H]2O[C@@H](OCCc3ccccc3)[C@H](O)[C@@H](O)[C@@H]2O)[C@H](O)[C@H](O)[C@H]1O`, the Potency entry is “inactive”.

For the molecule `C=C1CCC2C(C)(COC3OC(COC(=O)CC(=O)O)C(O)C(O)C3O)CCCC2(C)C1CCC1=CCOC1=O` (stereo unspecified), the Potency result was “inactive”.

On to `COc1cc2c(cc1O)C1(OC)Cc3ccc4c(c3C1N(C)CC2)OCO4` (stereo unspecified), for which the Potency result is “inactive”.

For `C=C1CCC2C(OC(=O)C2(O)COC(C)=O)C2C(=C)C(O)CC12` (stereo unspecified), the Potency result is “inactive”.

`CC(NCc1ccc(OCc2cccc(F)c2)cc1)C(N)=O` (stereo unspecified): the Potency entry is “inactive”.

In the case of `CO[C@H]1C=C2C(CC[C@H](O[C@@H]3O[C@H](CO)[C@@H](O)[C@@H](O)[C@H]3O)C2(C)C)[C@]2(C)CC[C@]3(C)C([C@H](C)C(O)C(C=C(C)C)O[C@@H]4O[C@H](CO)[C@@H](O)[C@@H](O)[C@H]4O)CC[C@@]3(C)C12` (stereo partly specified), the Potency entry is “inactive”.

Consider `C/C(=C\CCC(C)(O)c1ccc(C)cc1)C(=O)O` (stereo unspecified), for which the Potency result is “inactive”.

Take `C=C1[C@H]2CC[C@]3(O)[C@@](CC[C@@H]4[C@](C)(C(=O)O)CCC[C@]43C)(C2)[C@H]1OC(=O)/C(C)=C\C`: the Potency result is “inactive”.

In the case of `CC(C)=CC/C=C(/C)[C@H]1CC[C@]2(C)[C@@H]1[C@H](O)CC1[C@@]3(C)CC[C@H](O)C(C)(C)[C@@H]3[C@@H](O[C@@H]3O[C@H](CO)[C@@H](O)[C@H](O)[C@H]3O[C@@H]3O[C@@H](C)[C@H](O)[C@@H](O)[C@H]3O)C[C@]12C` (stereo partly specified), the Potency result is “inactive”.

As to `CC1CCC(=O)CC(O)C(O)CC(=O)O1` (stereo unspecified), the Potency result was “inactive”.

Regarding `COc1cc(/C=C/C(=O)OC(C)(C)C(OC2OC(CO)C(O)C(O)C2O)C(=O)OCc2ccc(OC3OC(CO)C(O)C(O)C3O)cc2)ccc1O` (stereo unspecified), the Potency result was “inactive”.

For `CC1=CC2(O)/C=C/C(C)(O)CC(O)/C=C/C(=O)OC23C(=O)NC(CC(C)C)C3C1C` (stereo unspecified), the Potency result was “inactive”.

As to `CC1C(=O)CC2C3C(O)CC(C(=O)O)C12CC3(C)C` (stereo unspecified), the Potency result was “inactive”.

Consider `COc1cc(C2Oc3c(OC)cc(/C=C/C(=O)OC[C@H]4O[C@@H](OC(C)(C)C(=O)O)[C@H](O)[C@@H](O)[C@@H]4O)cc3C2CO)ccc1O` (stereo partly specified), for which the Potency result is “inactive”.

As for `CC(=O)O[C@@H]1[C@H](O[C@@H]2O[C@H](CO)[C@@H](O)[C@H](O)[C@H]2O)[C@@H](O[C@@H]2O[C@@H](C)[C@H](O)[C@@H](O[C@@H]3O[C@H](CO)[C@@H](O)[C@H](O)[C@H]3O)[C@H]2O)[C@H](OC(=O)C23CCC4(C)C(=CCC5C6(C)CC(O)C(O[C@@H]7O[C@H](C(=O)O)[C@@H](O)[C@H](O)[C@H]7O)C(C)(C(=O)O)C6CCC54C)C2CC(C)(C)CC3O)O[C@@H]1C` (stereo partly specified), the activity change, negative = inhibition is 4.49% [at 12.4 µM].
